Several values for one entry are separate records, joined by “and”; a condition that tells them apart may be missing. Equal values may be shown once. Activity calls are given as the source filed them. Unless noted, calls come from the whole dose curve; as a rule, active = well fitted curve in the direction sought with a large enough effect in the repeat runs; inconclusive = weak or mixed curves; inactive = no such curve, though single readings can be large; an effect the other way counts as inactive or inconclusive.
Columns and labels:
[1] = qHTS assay for small molecules that induce genotoxicity in human embryonic kidney cells expressing luciferase-tagged ATAD5 (AID 651632); note: nearly all actives have a fitted effect of over 15% in size
Method in brief: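 A rise in luciferase signal from ATAD5-tagged HEK293T cells marks genetic stress. Cells were exposed to compounds for 16 hr at 37C, 5% CO2, then luciferase was quantified after a 30 min room-temperature incubation with Amplite.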

[2] = qHTS assay for small molecule disruptors of the mitochondrial membrane potential - cell viability (AID 720634; calls by dose curve;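 note: human HepG2 liver cancer cells; series mostly up to about 83 µM; nearly all actives have a fitted effect of over 20% in size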)
Method in brief: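 Cytotoxicity was quantified from ATP content by CellTiter-Glo luminescence in the same wells as the MMP dye read-out. HepG2 (2,000 cells/well) were plated overnight and exposed to compounds for 1 hr at 37 C.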

[3] = qHTS assay for small molecule disruptors of the mitochondrial membrane potential (AID 720635); note: potency is the fitted concentration of half-maximal effect
Method in brief: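 HepG2 cells exposed to compound 1 hr at 37C, then Mito-MPS dye 30 min. Ratio read of aggregate (540/590 nm) versus monomer (490/535 nm) fluorescence.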

[4] = qHTS assay to test for compound auto fluorescence at 535 nm (green) in HEK293 cells (AID 720680)
[5] = target: Glucocorticoid receptor (Homo sapiens) (UniProt P04150); experiment: qHTS assay to identify small molecule agonists of the glucocorticoid receptor (GR) signaling pathway (AID 720691; active = well fitted activation curve with a large enough effect in the signal ratio in the repeat runs, not every such curve was filed as active; inconclusive = weak or mixed curves, or effect the other way; inactive = no such curve, though single readings can be large or run the other way; the % refers to the signal ratio)
Sequence of Glucocorticoid receptor (Homo sapiens) (P04150 whole entry, looked up): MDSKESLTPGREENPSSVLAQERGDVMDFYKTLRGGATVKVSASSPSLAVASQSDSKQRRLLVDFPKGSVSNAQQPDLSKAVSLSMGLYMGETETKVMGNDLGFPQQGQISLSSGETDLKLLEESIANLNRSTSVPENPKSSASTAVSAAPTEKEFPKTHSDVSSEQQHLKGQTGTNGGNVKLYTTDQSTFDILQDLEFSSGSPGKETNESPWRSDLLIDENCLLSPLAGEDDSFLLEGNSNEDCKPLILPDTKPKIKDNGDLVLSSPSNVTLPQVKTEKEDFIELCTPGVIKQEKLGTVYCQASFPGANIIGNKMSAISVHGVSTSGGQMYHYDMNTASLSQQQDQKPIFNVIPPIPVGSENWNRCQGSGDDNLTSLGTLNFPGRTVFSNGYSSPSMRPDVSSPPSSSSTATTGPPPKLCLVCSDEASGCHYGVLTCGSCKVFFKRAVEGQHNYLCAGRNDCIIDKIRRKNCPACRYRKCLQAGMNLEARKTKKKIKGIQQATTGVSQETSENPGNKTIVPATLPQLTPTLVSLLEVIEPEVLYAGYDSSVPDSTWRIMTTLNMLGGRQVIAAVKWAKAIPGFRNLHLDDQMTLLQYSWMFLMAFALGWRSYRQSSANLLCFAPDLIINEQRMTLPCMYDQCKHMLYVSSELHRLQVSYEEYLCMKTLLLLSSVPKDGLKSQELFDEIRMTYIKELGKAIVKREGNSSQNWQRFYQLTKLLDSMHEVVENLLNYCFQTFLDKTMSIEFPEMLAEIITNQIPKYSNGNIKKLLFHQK
Method in brief: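 Agonist-mode qHTS in HeLa cells stably expressing a glucocorticoid-response-element beta-lactamase reporter. Fluorescence intensity read with FRET substrate (2 h, room temperature) after 18 h compound treatment at 37 C.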

[6] = qHTS assay for identifying genotoxic compounds that show differential cytotoxicity against isogenic chicken DT40 cell lines with known DNA damage response pathways - Rev3 mutant cell line (AID 743014); note: nearly all actives have a fitted effect of over 55% in size; note: potency is the fitted concentration of half-maximal effect
[7] = qHTS assay to identify small molecule antagonists of the thyroid receptor (TR) signaling pathway - cell viability counter screen (AID 743064); note: nearly all actives have a fitted effect of over 50% in size; note: potency is the fitted concentration of half-maximal effect
Method in brief: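 Compounds were tested on GH3.TRE-Luc cells in the presence of T3 at 1 nM final. Following 23.5 h at 37 °C, cell viability was quantified by CellTiter-Fluor.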

[8] = qHTS assay to identify small molecule antagonists of the thyroid receptor (TR) signaling pathway (AID 743065); note: nearly all actives have a fitted effect of over 55% in size; note: potency is the fitted concentration of half-maximal effect
Method in brief: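 GH3.TRE-Luc rat pituitary cells (two TREs driving luciferase) were dosed with compound, then stimulated with 1 nM T3 (final) for 23.5 h at 37 C. ONE-Glo luminescence was the read-out, with CellTiter-Fluor fluorescence as the cytotoxicity counter-screen.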

[9] = test system: thyroid hormone receptor (rat, GH3 cells); experiment: qHTS assay to identify small molecule agonists of the thyroid receptor (TR) signaling pathway (AID 743066; calls by dose curve)
[10] = target: Estrogen receptor (Homo sapiens) (UniProt P03372); experiment: qHTS assay to identify small molecule agonists of the estrogen receptor alpha (ER-alpha) signaling pathway (AID 743075; calls by dose curve; note: potency is the fitted concentration of half-maximal effect)
Sequence of Estrogen receptor (Homo sapiens) (P03372 whole entry, looked up): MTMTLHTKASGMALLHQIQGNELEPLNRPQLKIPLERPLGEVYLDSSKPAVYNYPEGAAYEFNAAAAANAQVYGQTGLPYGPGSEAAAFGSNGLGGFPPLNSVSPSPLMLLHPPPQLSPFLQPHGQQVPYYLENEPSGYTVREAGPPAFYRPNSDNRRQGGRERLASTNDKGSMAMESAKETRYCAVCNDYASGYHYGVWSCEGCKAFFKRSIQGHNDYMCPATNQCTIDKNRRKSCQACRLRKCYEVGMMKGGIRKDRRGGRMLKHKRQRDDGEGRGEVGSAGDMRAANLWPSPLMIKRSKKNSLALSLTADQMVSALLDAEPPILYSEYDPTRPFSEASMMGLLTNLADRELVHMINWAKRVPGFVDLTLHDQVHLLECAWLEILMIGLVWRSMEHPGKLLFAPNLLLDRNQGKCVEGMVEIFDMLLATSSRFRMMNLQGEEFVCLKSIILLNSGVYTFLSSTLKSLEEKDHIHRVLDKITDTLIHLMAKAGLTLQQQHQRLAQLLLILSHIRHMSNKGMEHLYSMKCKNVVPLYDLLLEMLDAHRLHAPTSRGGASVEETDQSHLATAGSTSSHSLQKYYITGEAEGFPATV

[11] = target: Estrogen receptor (Homo sapiens) (UniProt P03372); experiment: qHTS assay to identify small molecule agonists of the estrogen receptor alpha (ER-alpha) signaling pathway using the BG1 cell line (AID 743079); note: nearly all actives have a fitted effect of over 20% in size; note: potency is the fitted concentration of half-maximal effect
[12] = qHTS assay to identify small molecule antagonists of the estrogen receptor alpha (ER-alpha) signaling pathway using the BG1 cell line - cell viability counter screen (AID 743081);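 note: compound given together with 17beta-estradiol as the ER stimulus; series mostly up to about 70 µM; nearly all actives have a fitted effect of over 45% in size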
[13] = target: Aryl hydrocarbon receptor (Homo sapiens) (UniProt P35869); experiment: qHTS assay to identify small molecule that activate the aryl hydrocarbon receptor (AhR) signaling pathway (AID 743085); note: nearly all actives have a fitted effect of over 15% in size; note: potency is the fitted concentration of half-maximal effect;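 for activation: HG2L7.5c1 human HepG2 liver cells with stably integrated DRE-driven firefly reporter; series mostly up to about 70 µM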
Sequence of Aryl hydrocarbon receptor (Homo sapiens) (P35869 whole entry, looked up): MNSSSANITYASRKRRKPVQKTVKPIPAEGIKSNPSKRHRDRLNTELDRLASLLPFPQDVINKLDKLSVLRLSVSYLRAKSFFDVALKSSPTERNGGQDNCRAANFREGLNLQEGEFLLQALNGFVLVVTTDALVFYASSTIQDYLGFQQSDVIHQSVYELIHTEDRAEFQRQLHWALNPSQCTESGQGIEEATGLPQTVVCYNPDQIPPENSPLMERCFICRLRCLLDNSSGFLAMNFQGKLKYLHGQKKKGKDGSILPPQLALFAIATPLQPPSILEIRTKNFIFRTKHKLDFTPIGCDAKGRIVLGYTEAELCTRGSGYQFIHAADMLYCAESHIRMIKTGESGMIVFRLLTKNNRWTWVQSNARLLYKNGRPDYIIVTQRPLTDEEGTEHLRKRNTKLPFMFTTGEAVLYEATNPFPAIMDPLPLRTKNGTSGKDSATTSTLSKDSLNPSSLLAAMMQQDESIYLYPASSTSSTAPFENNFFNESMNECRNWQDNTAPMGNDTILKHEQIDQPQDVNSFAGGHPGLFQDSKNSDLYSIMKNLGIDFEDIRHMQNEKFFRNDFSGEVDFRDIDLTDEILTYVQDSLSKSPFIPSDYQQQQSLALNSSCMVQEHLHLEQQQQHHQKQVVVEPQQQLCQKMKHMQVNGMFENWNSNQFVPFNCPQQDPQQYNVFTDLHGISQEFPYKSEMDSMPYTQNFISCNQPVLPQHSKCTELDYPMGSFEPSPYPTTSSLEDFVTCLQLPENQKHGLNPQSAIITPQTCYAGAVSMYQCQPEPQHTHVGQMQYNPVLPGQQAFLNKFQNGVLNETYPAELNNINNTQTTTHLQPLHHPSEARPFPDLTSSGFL
Method in brief: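 24 h compound exposure, 37C, HepG2-derived HG2L7.5c1 cells with DRE-responsive luciferase. Readouts: fluorescence viability, then luminescence at room temperature after 30 min.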

[14] = target: Peroxisome proliferator-activated receptor gamma (Homo sapiens) (UniProt P37231); experiment: qHTS assay to identify small molecule agonists of the peroxisome proliferator-activated receptor gamma (PPARg) signaling pathway (AID 743094; active = well fitted activation curve with a large enough effect in the signal ratio in the repeat runs, not every such curve was filed as active; inconclusive = weak or mixed curves, or effect the other way; inactive = no such curve, though single readings can be large or run the other way; the % refers to the signal ratio)
Sequence of Peroxisome proliferator-activated receptor gamma (Homo sapiens) (P37231 whole entry, looked up): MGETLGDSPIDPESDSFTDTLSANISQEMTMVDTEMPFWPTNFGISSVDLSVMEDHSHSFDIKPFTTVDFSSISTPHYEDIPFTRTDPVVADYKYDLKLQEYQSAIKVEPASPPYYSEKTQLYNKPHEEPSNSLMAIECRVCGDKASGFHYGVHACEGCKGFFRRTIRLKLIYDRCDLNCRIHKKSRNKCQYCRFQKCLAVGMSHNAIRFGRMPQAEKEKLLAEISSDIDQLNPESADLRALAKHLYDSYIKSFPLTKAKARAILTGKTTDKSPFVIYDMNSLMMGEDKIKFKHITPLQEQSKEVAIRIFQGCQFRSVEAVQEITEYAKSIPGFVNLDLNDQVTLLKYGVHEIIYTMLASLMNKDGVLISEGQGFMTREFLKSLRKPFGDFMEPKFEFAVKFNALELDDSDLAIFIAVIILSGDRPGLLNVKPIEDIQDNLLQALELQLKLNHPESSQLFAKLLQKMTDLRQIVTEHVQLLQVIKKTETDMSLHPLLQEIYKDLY
Method in brief: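 Agonist activity was taken from a beta-lactamase reporter (FRET substrate, 1 h at room temperature) in HEK293H cells carrying a PPARg UAS-bla construct. Compounds in DMSO were incubated 17 h at 37C after a 5 h cell pre-incubation.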

[15] = qHTS assay to test for compound auto fluorescence at 535 nm (green) in HepG2 cells (AID 720675)
[16] = qHTS assay for identifying genotoxic compounds that show differential cytotoxicity against isogenic chicken DT40 cell lines with known DNA damage response pathways - Rad54/Ku70 mutant cell line (AID 743015); note: nearly all actives have a fitted effect of over 60% in size; note: potency is the fitted concentration of half-maximal effect
[17] = qHTS assay for small molecule agonists of the p53 signaling pathway (AID 651631; calls by dose curve; note: nearly all actives have a fitted effect of over 15% in size)
Method in brief: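 Quantitative high-throughput format: 4,000 p53RE-bla HCT-116 cells/well, 5 h pre-incubation, 16 h compound exposure at 37 °C, 2 h room-temperature substrate step, fluorescence intensity measured.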

[18] = qHTS assay for identifying genotoxic compounds that show differential cytotoxicity against isogenic chicken DT40 cell lines with known DNA damage response pathways - wild type cell line (AID 743012); note: nearly all actives have a fitted effect of over 60% in size; note: potency is the fitted concentration of half-maximal effect
Method in brief: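 Viability by ATP luminescence (CellTiter-Glo, 30 min RT) after 40 h compound treatment at 37 C/5% CO2, using 300 parental DNA repair-proficient DT40 cells per well.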

[19] = target: Estrogen receptor (Homo sapiens) (UniProt P03372); experiment: qHTS assay to identify small molecule antagonists of the estrogen receptor alpha (ER-alpha) signaling pathway (AID 743069; active = well fitted curve in the direction sought with a large enough effect in the signal ratio in the repeat runs, not every such curve was filed as active; inconclusive = weak or mixed curves, or effect the other way; inactive = no such curve, though single readings can be large or run the other way; the % refers to the signal ratio; note: potency is the fitted concentration of half-maximal effect)
Method in brief: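 In this cell-based reporter format, GripTite HEK293 cells harbouring ER-alpha-UAS-bla were grown overnight with 2% charcoal-stripped FBS, dosed with DMSO-dissolved compounds, then challenged with 17beta-estradiol. After 18 hr at 37C, beta-lactamase activity was detected by FRET fluorescence.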

[20] = qHTS assay to identify small molecule antagonists of the estrogen receptor alpha (ER-alpha) signaling pathway using the BG1 cell line (AID 743080; calls by dose curve;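 note: BG1 cells stimulated with 17beta-estradiol alongside compound; series mostly up to about 70 µM; nearly all actives have a fitted effect of over 25% in size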)
Method in brief: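 Readout is ONE-Glo luminescence, taken 30 min at room temperature after reagent addition, preceded by a CellTiter-Fluor viability read; BG1-Luc-4E2 cells had received compound and 17beta-estradiol for 21.5 h at 37 C.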

Measured: Potency

C[C@]12C[C@H]3S[C@H]3C[C@@H]1CC[C@@H]1[C@@H]2CC[C@]2(C)[C@@H](O)CC[C@@H]12
active: [3] 11.4 µM | [10] 0.256 µM [inconclusive] | [11] 0.143 µM
not listed: [15] | [16] | [17] | [18] | [19] | [20]
inactive: all other assays above

Oc1ccc2c3c1O[C@H]1[C@@H](O)C=C[C@H]4[C@H](C2)NCC[C@@]341
inactive: [15] | [4] | [6] | [16] | [8] | [9] | [12] | [13]

Cc1ccc(C)cc1
inactive: [17]

C[C@@H]1[C@H](O)[C@@H](C)/C=C/C=C/CC/C=C/C=C/C=C/C=C/[C@H](O[C@H]2O[C@@H](C)[C@H](O)[C@@H](N)[C@H]2O)CC2O[C@](O)(C[C@@H](O)[C@H](O)CC[C@@H](O)C[C@@H](O)C[C@@H](O)CC(=O)O[C@H]1C)C[C@H](O)[C@H]2C(=O)O
not listed: [1] | [3] | [5] | [12] | [17]
inactive: all other assays above

CNC(=O)Oc1ccc2c(c1)[C@]1(C)CCN(C)[C@@H]1N2C
inactive: [17] | [13]

CCCSc1cc(OC)c(CCN)cc1OC
inactive: [15] | [4] | [19] | [10] | [20] | [14]
active: [18] 0.183 µM | [6] 0.258 µM | [7] 29 µM | [8] 32.5 µM | [13] 29 µM

Clc1ccc(C(Cn2ccnc2)OCc2csc3c(Cl)cccc23)c(Cl)c1 (stereo not drawn)
inactive: [1] | [2] | [15] | [4] | [20] | [12] | [13] | [14]

CC(=O)OC(C)=O
inactive: [13]

COc1cc2c(cc1OC)[C@@H]1CC(=O)[C@@H](CC(C)C)CN1CC2
inactive: [13]

CN[C@@]1(c2ccccc2Cl)CCCCC1=O
not listed: [1] | [3] | [17]
inactive: all other assays above

O=C(Cl)c1cccc(C(=O)Cl)c1
inactive: [13]

C[C@]12CC[C@H]3[C@@H](CCC4=CC(=O)CC[C@@]43C)[C@@H]1CC[C@H]2O
inactive: [1] | [2] | [15] | [4] | [9] | [12] | [13] | [14]
active: [18] 23.7 µM | [16] 29.8 µM

C[N+](C)(C)CCCCCCCCCC[N+](C)(C)C
inactive: [13]

O=c1c2ccccc2[se]n1-c1ccccc1
active: [3] 22.1 µM | [18] 5.31 µM | [6] 8.41 µM | [16] 6.68 µM | [7] 23.7 µM | [8] 23.7 µM
inactive: [1] | [15] | [4] | [10] | [12]

C1CN(P2(N3CC3)=NP(N3CC3)(N3CC3)=NP(N3CC3)(N3CC3)=N2)CCO1 (stereo not drawn)
active: [18] 3.76 µM | [6] 0.168 µM
not listed: [1] | [2] | [3] | [5] | [15] | [16] | [17]
inactive: all other assays above

C[C@H]1CC[C@]2(NC1)O[C@H]1C[C@H]3[C@@H]4CC[C@H]5C[C@@H](O)CC[C@]5(C)[C@H]4CC[C@]3(C)[C@H]1[C@@H]2C
active: [8] 26.6 µM
not listed: [2] | [3] | [5] | [7] | [14]
inactive: all other assays above

CCN(CC)/[N+]([O-])=N/O
inactive: [2] | [15] | [4] | [7] | [8] | [9] | [12]

Clc1ccc(Cl)c(Cl)c1Cl
inactive: [17] | [13]

Brc1ccc(Oc2ccc(Br)cc2)cc1
inactive: [17]

COc1cc(C[C@H](C)N)c(OC)cc1C
inactive: [2] | [4] | [16] | [7] | [9] | [19] | [10] | [11] | [20] | [14]

F/C(COc1ccc2c(c1)[nH]c1ccccc12)=C1/CN2CCC1CC2
active: [6] 8.41 µM | [7] 7.5 µM | [8] 8.41 µM | [19] 19 µM [inhibitor] | [13] 10.6 µM
inactive: [15] | [4] | [10] | [11]

O=C1C[C@@H]2OCC=C3CN4CC[C@]56c7ccccc7N1[C@H]5[C@H]2[C@H]3C[C@H]46 (tested in a mixture with another compound)
inactive: [2] | [15] | [4] | [18] | [6] | [16] | [7] | [8] | [9] | [12]

O.O.O.O=C([O-])C(O)C(O)C(=O)[O-].O=C([O-])C(O)C(O)C(=O)[O-].[K+].[K+].[Sb].[Sb] (stereo not drawn)
active: [16] 11.9 µM | [7] 29.8 µM | [19] 19 µM [inhibitor]
inactive: [1] | [2] | [15] | [4] | [10] | [12] | [13]

CC(C)[C@@]1(NC(=O)[C@@H]2C[C@@H]3c4cccc5[nH]cc(c45)C[C@H]3N(C)C2)O[C@@]2(O)[C@@H]3CCCN3C(=O)[C@H](Cc3ccccc3)N2C1=O
active: [3] 0.841 µM | [18] 29.8 µM | [16] 23.7 µM and 26.6 µM | [7] 23.7 µM and 21.1 µM | [8] 23.7 µM and 26.6 µM
not listed: [4] | [5] | [6] | [14] | [19]
inactive: all other assays above

Clc1cc(Cl)c(Cl)cc1Cl
inactive: [13]

CN1[C@@H]2CC[C@H]1CC(OC1c3ccccc3CCc3ccccc31)C2 (stereo partly drawn)
active: [18] 7.17 µM | [6] 10.1 µM | [7] 2.85 µM | [8] 5.07 µM
not listed: [1] | [3] | [13] | [16] | [17]
inactive: all other assays above

C=CCOc1c(Br)cc(C(C)(C)c2cc(Br)c(OCC=C)c(Br)c2)cc1Br
inactive: [13]

CCN(CC)CCO[C@H]1CC[C@@]2(C)C(=CC[C@@H]3[C@@H]2CC[C@]2(C)C(=O)CC[C@@H]32)C1
active: [18] 1.33 µM | [6] 0.531 µM | [16] 1.33 µM | [8] 21.1 µM
not listed: [5] | [15] | [17]
inactive: all other assays above

COc1cc([C@@H]2c3cc4c(cc3[C@H](O)[C@H]3COC(=O)[C@H]23)OCO4)cc(OC)c1OC
inactive: [17]
